Where “and” joins values, the source holds several entries; their conditions need not be identical. Equal values may be shown once. About 83,000 compounds went through this panel and 20% of them were active in at least one assay; those are over-represented in the sample as a whole.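 The endpoint reported here, percent growth, reads 100 for growth as untreated, 0 for no net growth and -100 for all cells dead.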 Calls of active or inactive are those of the source. The calls were made as follows: active = growth percent below 10; inactive = the rest.

In this assay the test system is MDA-MB-468 breast. Description: NCI-60 one-dose screen, 48 h (100 = growth as untreated, 0 = no growth, -100 = all killed). The note with it: 10 µM unless noted.
With `Cn1ccnc1C(=O)/C=C/c1ccc(CC(=O)Nc2ccc(C(F)(F)F)cc2)cc1`, the growth was -6.59% (active).
For `CCOC(=O)Cn1c(C)c(/C=N/NC(=O)c2cc3c(ccc4ccccc43)o2)c2ccccc21` the value was 16.1% (inactive); for `Cc1cc2nc(CC(=O)c3cccc([N+](=O)[O-])c3)c(=O)[nH]c2cc1C`, 85.1% (inactive).
Take `COc1ccc(Cn2c(Br)c3c(c2-c2cc(OC)c(OC)c(OC)c2)CCc2sc(NC(=O)c4ccc(OC)cc4)nc2-3)cc1`: the growth is 98.8% (inactive).
For `O=C1N=NC2=C1c1c3ccccc3c(O)n1CC2` the value was 96.6% (inactive); for `CCSc1oc(C)nc1[P+](c1ccccc1)(c1ccccc1)c1ccccc1`, -20.3% (active); for `Cc1ccc(C)c2c1C(=O)OC2=O`, 110% (inactive).
With `CCNc1nc2ccc(Nc3ccnc4cc(Cl)ccc34)cc2[nH]1`, the growth was 21.8% (inactive).
With `CCCCCCC(CCCC)COC(=O)c1ccc(Cl)cc1` (stereo not given), the growth is 96.2% (inactive).
The result for `Nc1nc2ncc(CNc3ccc(C(=O)NC(CCC(=O)NC(CCC(=O)NC(CCC(=O)NC(CCC(=O)NC(CCC(=O)O)C(=O)O)C(=O)O)C(=O)O)C(=O)O)C(=O)O)cc3)nc2c(=O)[nH]1` (stereo not given) reads 131% (inactive); that for `O=C(CN1CCCCC1)Nc1nc(-c2cc3ccccc3oc2=O)cs1`, 96.3% (inactive).
For the compound `O=C(Nc1cccc(-c2ccc(N3CCOCC3)nn2)c1)Nc1cccc(C(F)(F)F)c1`, the growth is 29.1% (inactive).
Take `C=CCSC1=NC2C(N(CC)C(=O)N2CC)N1/N=C/C=C/c1ccccc1OC` (stereo not given): the growth is 29.6% (inactive).
On to `COC(=O)[C@@H](CCCCNC(=O)[C@]12CCC(C)(C)C[C@@H]1C1=CC[C@@H]3[C@@]4(C)C/C(=C/c5ccco5)C(=O)C(C)(C)[C@@H]4CC[C@@]3(C)[C@]1(C)CC2)NC(=O)[C@]12CCC(C)(C)C[C@@H]1C1=CC[C@@H]3[C@@]4(C)C/C(=C/c5ccco5)C(=O)C(C)(C)[C@@H]4CC[C@@]3(C)[C@]1(C)CC2`, for which the growth was 109% (inactive).
The result for `Cc1ccc(C)c2c1CCC2=O` reads 63.4% (inactive).
With `CCCCn1c(C)nc2ccc(Nc3nc(N4CCN(C)CC4)nc4nc[nH]c34)cc21`, the growth is 82.2% (inactive).
`CC(=O)C[n+]1ccc(C)cc1Sc1ccccc1C`: the growth is 82% (inactive).
In the case of `Cc1ccc(Cn2c(-c3nonc3N)nc3ccccc32)cc1`, the growth is 58.8% (inactive).
With `CC(O)C(O)C(O)C(O)C(O)C(=O)NNc1ccccc1` (stereo not given), the growth is 96.5% (inactive).
Turning to `FC(F)(F)c1cccc(Nc2ccccc2)c1`, the growth was 92.7% (inactive).
On to `CC[C@@H](C)/C=C(C)/C=C/C(=O)c1c(O)c(-c2ccc(O)cc2)cn(OC2CC(=O)CCC(C)OC(=O)CC2O)c1=O` (stereo not given in full), for which the growth was -29.9% (active).
Take `O=C(Nc1ccc(F)cc1)c1cc2ccccc2cc1O`: the growth is 60.8% (inactive).
For `O=C(/C=C\c1ccc(Cl)c(Cl)c1)c1ccccc1`, the growth was 79.8% (inactive).
Take `CCN(CC)c1ccc2nc3ccc(=[N+](CC)CC)cc-3oc2c1`: the growth was -46.6% (active).
As to `C=C(C)[C@@H]1CC[C@]2(COCCCNCCCN)CC[C@]3(C)[C@H](CC[C@@H]4[C@@]5(C)CC[C@H](OCCCN)C(C)(C)[C@@H]5CC[C@]43C)[C@@H]12`, the growth is -67.8% (active).
With `CCN(CC)CCCNCCCNc1cc(OC)cc2cccnc12`, the growth was -10.4% (active).
Take `Cc1nn2c(-c3nc4cc(Cl)c(Cl)cc4[nH]3)c(-c3ccc(F)cc3)nc2s1`: the growth is 8.3% (active).
On to `Cc1cc(C)cc(NCCC#N)c1`, for which the growth was 107% (inactive).
Consider `COc1ccc(NC(=O)/N=c2\oc3c(OC)cccc3cc2-c2cc3ccccc3[nH]2)cc1`, for which the growth was 61.1% (inactive).
The result for `COc1ccc(/C=C2\COc3ccc(O)c(O)c3C2=O)cc1` reads -8.03% (active); that for `Cc1cc(O)c(C(C)C)cc1S(=O)(=O)O` (tested in a mixture with another compound), 91.8% (inactive) and -40.1% (active) and 115% (inactive); that for `COc1ccc(-n2c(=O)c3ccccc3n(Cc3ccc(C(=O)NO)cc3)c2=O)cc1`, 3.21% (active).
As to `CCCc1c(OC(=O)c2ccccc2)nc2[nH]c(=O)sc2c1C`, the growth was 84.4% (inactive).
Regarding `COc1ccc(C(=O)/C=C/c2cc(-c3ccc(OC)c(OC)c3)n[nH]2)cc1OC`, the growth is -71.6% (active).
Take `Cc1cc(C2(c3ccc(O)c(C)c3)OS(=O)(=O)c3ccccc32)ccc1O`: the growth was 98.9% (inactive).
`Cc1cc2c(C(=O)NCC#N)cccc2n1-c1nc2c(c(NCc3ccccc3)n1)CCCC2`: the growth is -52.5% (active).
For `OC1CSSC1Cn1cnc2c(Nc3ccc(OCc4cccc(F)c4)c(Cl)c3)ncnc21` (stereo not given), the growth was -53.2% (active).
For `CCCCCCCCCCCC(=O)C(CCCCCCCCCC)C(=O)Nc1ccccc1` (stereo not given) the value was 109% (inactive); for `Cn1cc(-c2nc(-c3c[nH]c4ccncc34)cs2)c2ccccc21`, -12.2% (active).
As to `O=C(NCCN1CCCC1)n1cc(-c2ccncc2)c(-c2cc(O)cc(Cl)c2)n1`, the growth was 75.8% (inactive).

The values above are taken from PubChem BioAssay (NCI).
